# An excerpt weighted towards active compounds, which were near 18% of everything screened.
# TDP1 cell noCPT: qHTS for Inhibitors of human tyrosyl-DNA phosphodiesterase 1 (TDP1): qHTS in cells in absence of CPT | AID 686978, 2013 | Potency, µM (doses to about 46.2 µM), without a hit: at the highest dose activity change, negative = growth inhibition, hits mostly inhibitors | DT40 Tdp1-/- hTDP1 cells, no CPT, ATP luminescence, 48 h | hit rate 15% among 420,000; also: potency is read from the fitted curve at half-maximal effect; % is scaled to controls: 0 for no effect and ±100 for the full control effect; nearly all actives have a fitted effect of over 55% in size
#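 A cellular qHTS used chicken DT40 cells lacking endogenous Tdp1 but carrying stably transfected human TDP1. Compounds were applied without camptothecin, and cell growth kinetics were judged by ATP-dependent luminescence after ≥48 hr.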
# TGFb SMAD3 inh: inhibitors of TGF-b signaling. HepG2 CAGA-GFP TGF-b/SMAD3 reporter, GFP fluorescence, 18 h; TGF-beta stimulated, 500 pg/mL final. Potency, µM (series often up to 46.1 µM), for inactives: at the highest dose activity, negative = inhibition, most hits filed as inhibitors. hit rate 1.2% among 410,000. AID 588855; also: potency is read from the fitted curve at half-maximal effect; % is scaled to controls: 0 for no effect and ±100 for the full control effect; nearly all actives have a fitted effect of over 65% in size
#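 Using HEPG2 CAGA-GFP reporter cells at 1000 cells/well, we pinned test compounds, stimulated with recombinant TGF-beta (500 pg/mL final) and measured total well GFP after 18 h.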
# DT40 TDP1 CPT: growth inhibition of DT40 Tdp1-/-;hTDP1 cells with camptothecin (screen for TDP1 inhibitors) | Potency, µM (highest dose often 46.2 µM), without a hit: top-dose activity change, negative = growth inhibition, most hits filed as inhibitors | chicken DT40 Tdp1-/-;hTDP1 cells + 20 nM CPT, ATP luminescence, 48 h | AID 686979 | hit rate 12% among 420,000; also: potency is read from the fitted curve at half-maximal effect; % is scaled to controls: 0 for no effect and ±100 for the full control effect; nearly all actives have a fitted effect of over 55% in size
#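 Cell growth measured by CellTiter-Glo luminescence after a minimum 48 h, 37 C compound exposure with 20 nM CPT in Tdp1-knockout DT40 cells stably expressing hTDP1, seeded 400/well; qHTS titration format.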
# IL1B secr inh: inhibitors of inflammasome signaling (IL-1 beta secretion) | THP-1 LPS/ATP IL-1B secretion, AlphaLISA, 16 h; stronger effect = lower value | activity change, % at 57.5 µM | hit rate 4.7% among 360,000 | AID 743279; in the data active = activity change below about -50%; inconclusive = mostly about -30% to -49%; also: % is scaled to controls: 0 for no effect and ±100 for the full control effect
#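 Secreted IL-1B measured by AlphaLISA bead assay after 16 h compound exposure of THP-1 cells; compounds (final up to 57.5 uM) added 1 h before LPS (250 ng/mL) and ATP (1.25 mM) stimulation; lower signal means less secretion.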
# HepG2 viability: HepG2 cytotoxicity, counter-screen for TGF-b inhibitors | Potency, µM (top dose mostly 46.1 µM), without a hit: top-dose activity change, negative = cytotoxicity, most hits filed as cytotoxic | hit rate 0.76% among 410,000 | HepG2 CAGA-GFP viability, ATP luminescence, 18 h; also: potency is read from the fitted curve at half-maximal effect
#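 CellTiter-Glo luminescence gave cytotoxicity after 18 hours at 37 degrees C. The cells were HepG2 CAGA-GFP in 1% FBS DMEM, stimulated with 500 pg/mL TGF-beta after compound addition. %Activity was normalised to no-cell wells (complete cell-killing) and DMSO (no toxicity), and curves were fitted and classified.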
# TDP1 block: TDP1 (human) enzyme inhibition. hit rate 0.28% among 350,000. recombinant TDP1, AlphaScreen DNA substrate cleavage. Potency, µM (titrated, usually from 130 µM), for inactives: at the highest dose activity change, negative = inhibition, hits mostly inhibitors; also: potency is read from the fitted curve at half-maximal effect; % is scaled to controls: 0 for no effect and ±100 for the full control effect; nearly all actives have a fitted effect of over 40% in size
# Target sequence (Q9NUW8 whole entry, looked up): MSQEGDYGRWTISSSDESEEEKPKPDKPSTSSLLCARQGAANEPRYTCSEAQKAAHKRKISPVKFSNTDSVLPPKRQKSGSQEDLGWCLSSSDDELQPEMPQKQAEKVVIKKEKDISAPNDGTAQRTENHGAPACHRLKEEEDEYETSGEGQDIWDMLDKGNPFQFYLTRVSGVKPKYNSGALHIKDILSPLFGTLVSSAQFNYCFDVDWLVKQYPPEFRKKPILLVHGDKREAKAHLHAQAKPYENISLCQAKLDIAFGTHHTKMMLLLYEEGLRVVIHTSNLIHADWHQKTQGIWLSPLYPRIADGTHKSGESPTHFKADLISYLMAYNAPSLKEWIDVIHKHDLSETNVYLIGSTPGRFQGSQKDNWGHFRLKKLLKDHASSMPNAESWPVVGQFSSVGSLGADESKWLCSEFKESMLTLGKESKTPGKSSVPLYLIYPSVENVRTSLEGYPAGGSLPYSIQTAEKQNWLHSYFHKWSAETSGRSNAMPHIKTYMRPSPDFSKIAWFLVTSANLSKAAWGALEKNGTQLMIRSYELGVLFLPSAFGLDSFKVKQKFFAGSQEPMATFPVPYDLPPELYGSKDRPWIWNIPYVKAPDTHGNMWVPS
#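 Enzyme-compound mixtures sat 15 min at room temperature, followed by a 5 min reaction with 15 nM final substrate and 10 min with AlphaScreen beads. Recombinant human Tdp1 was used at 1 nM final.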
# Numbers without * were called inactive; i = inactive; ? = inconclusive; / = no result given; [ ] = remark or other dose. Unless noted, calls follow the shape of the dose curve; as a rule, active = well fitted curve in the direction sought with a large enough effect; inconclusive = small, poorly fitted or top-dose-only effect, or another doubt; inactive = no such curve, though single readings can be large; an effect the other way counts as inactive or inconclusive.
SMILES,TDP1 cell noCPT,TGFb SMAD3 inh,DT40 TDP1 CPT,IL1B secr inh,HepG2 viability,TDP1 block
CC(=O)c1cccc(OCc2cc(C(=O)N(C)CCc3ccccn3)no2)c1,?,-7.5%,?,15.9,-14.2%,3.3%
O=C(COC(=O)c1cccc(NS(=O)(=O)c2ccc(F)c(F)c2)c1)NC(=O)NC1CCCCC1,16.4µM*,?,?,-19.7,-57.0%,5.6%
COc1ccc(NC(=O)c2cc3c(-c4ccccc4F)nn(C)c3s2)c(OC)c1,10.3µM*,1.9%,10.3µM*,/,-3.8%,4.7%
Cc1ccc(C(=O)CC(=O)c2ccccc2C)c(O)c1,2.31µM*,?,2.59µM*,66.5,-23.2%,/
COc1cccc(/C=C(/C(=O)OCC(=O)NC2CCCC(C)C2C)c2ccccc2)c1 (stereo not drawn),20.6µM*,?,?,-65.2*,-22.6%,1.1%
COc1ccccc1C(=O)NCC(c1cccs1)N1CCc2ccccc21 (stereo not drawn),18.4µM*,-22.6%,20.6µM*,-0.6,-4.0%,1.0%
O=C(Nc1sc2c(c1C(=O)O)CCCCC2)c1ccccc1,?,2.0%,?,30.5,-37.1%,-3.0%
O=C(Nc1ccc(N2CCOCC2)cc1)c1ccc(S(=O)(=O)NCc2ccco2)cc1,0.3%,-0.9%,19.2%,11.2,-0.7%,-5.0%
COc1ccccc1CC(=O)Nc1ccc(-c2noc(COc3ccc(Br)cc3)n2)cc1,-27.2%,-4.0%,-18.4%,-12.5,-10.7%,-2.0%
COc1cccc(C2c3c(-c4ccccc4O)n[nH]c3C(=O)N2CCc2ccc(OC)c(OC)c2)c1 (stereo not drawn),18.4µM*,?,14.6µM*,/,-31.9%,8.6%
Cc1nnc2c(NCCc3ccccc3)nc3ccccc3n12,-5.6%,9.8%,-14.1%,44.5,6.7%,/
COc1ccc(-n2c(C)c(C(C)=O)c3cc(O)ccc32)cc1,/,9.4%,/,0.0,3.1%,2.6%
COC(=O)[C@@]1(Cc2ccccc2)[C@H]2c3cc(C(=O)N(C)C)n(Cc4cc(F)c(F)c(F)c4)c3C[C@H]2CN1C(=O)c1ccccc1,/,/,/,/,/,13.5%
O=C(/C=C/c1ccc(F)cc1)NCCC1=CCCCC1,16.4µM*,3.5%,20.6µM*,-17.1,0.4%,4.1%
CC1Cc2ccccc2N1C(=O)CSc1nnc(-c2ccc(S(=O)(=O)N3CCOCC3)cc2)n1C (stereo not drawn),?,?,16.4µM*,0.0,-1.7%,-2.3%
CNC(=S)N(CCc1ccc(OC)c(OC)c1)C1CC(=O)N(c2ccccc2)C1=O (stereo not drawn),25.9µM*,-0.4%,?,/,-30.3%,/
C[C@H]1COC(=O)[C@H](Cc2ccc(F)cc2)CC/C=C/C[C@@H](CC(=O)N[C@@H](CO)Cc2ccccc2)C(=O)N1,16.4µM*,-9.0%,11.6µM*,-1.3,-3.1%,1.2%
CC[C@]1(c2ccccc2)NC(=O)NC1=O,/,/,/,/,/,5.6%
COc1ccc2c(c1)c(C(=O)CN1CCc3ccccc3C1)c(C)n2C,20.6µM*,-8.4%,?,1.2,-31.2%,8.2%
CCN1CCN(c2ncnc3c2cnn3-c2cccc(C)c2)CC1,?,/,23.1µM*,/,-22.5%,0.0%
Cc1cc(C)n(-c2cccc(C(=O)NCC3Cc4cc(Cl)cc(-c5cnccn5)c4O3)c2)n1 (stereo not drawn),?,/,-3.6%[9.04 µM],/,/,/
CCOC(=O)N1CCN(Cc2nc3c(c(=O)n(C)c(=O)n3C)n2Cc2cccc3ccccc23)CC1,?,17.6%,23.1µM*,-4.2,-6.8%,3.0%
COCCNc1nnc(SCC(=O)NNC(=O)c2ccccc2)s1,?,-1.5%,?,-3.6,6.5%,0.0%
COc1ccc(NC(=O)C2CCN(S(=O)(=O)c3c(C)noc3/C=C/c3cccs3)CC2)cc1Cl,?,-1.9%,?,/,4.1%,2.3%
O=C(NCCC(F)(F)F)C1Cc2c(-c3ccccc3Oc3ccccc3)ccnc2O1 (stereo not drawn),?,-3.8%,-55.5%,?,-2.8%,/
SMILES,TDP1 cell noCPT,TGFb SMAD3 inh,DT40 TDP1 CPT,IL1B secr inh,HepG2 viability,TDP1 block
COc1cc2c(cc1OC)CN(S(=O)(=O)c1ccccc1F)CC2,-25.7%,-8.9%,-13.3%,6.8,8.2%,/
Cc1ccc(OCCC(=O)OC(C)C(=O)Nc2ccc(Cl)cn2)cc1 (stereo not drawn),6.9%,0.9%,-10.4%,-0.8,4.7%,-6.4%
CC(C)(C)n1nc2c(c1NC(=O)c1ccc(F)c(F)c1)CS(=O)(=O)C2,16.4µM*,-1.4%,0.8%,i,14.2%,2.3%
Nc1ccc(C(=O)N2CCN(S(=O)(=O)c3ccc(Cl)s3)CC2)cc1[N+](=O)[O-],-38.3%,-19.6%,?,-4.0,0.0%,-8.9%[0.505 µM]
Cc1ccc2[nH]c3c(=O)n(CC(=O)N4CCCCC4)ncc3c2c1,17.4%,0.3%,-16.1%,/,-1.0%,0.0%
Cc1ncc(COP(=O)(O)O)c(C=O)c1O,-11.8%,/,-8.4%,/,/,-8.5%
CCCOc1ccc(F)cc1-c1cc(C(=O)Nc2cc(OC)c(OC)c(OC)c2)[nH]n1,14.6µM*,?,8.2µM*,-11.3,-10.0%,/
Fc1ccc(NCc2nnc3n2CCCCC3)cc1Cl,0.0%,25.2%,-4.0%,/,2.7%,2.7%
COc1ccc(C2=NOC(C(=O)NCc3cccnc3)C2)cc1OC (stereo not drawn),?,-11.8%,?,28.3,-1.7%,/
COc1ccccc1NC(=O)C1CCCN1C(=O)Nc1ccc(F)cc1 (stereo not drawn),-10.3%,2.2%,-24.2%,2.7,-15.0%,-2.0%
Cc1cc(OCCCCn2ccnc2)cc(C)c1Cl,20.6µM*,-1.1%,18.4µM*,-69.6*,-23.8%,9.9%
